Active and inactive are the calls of the source.
Tests used:
Albumin (Bos taurus) = Albumin (Bos taurus) (UniProt P02769); assay: bovine serum albumin binders on microarray, profiling panel, artefact control for SMM control protein annotation, biochemical, small-molecule microarray, Alexa647 label, 635/667 nm fluorescence (AID 1118); conditions: BSA-A647 binding, fluorescence 635 nm, higher = more signal;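 further: score merges 667 nm emission intensity and signal-to-noise per printed compound spot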
[1] = small-molecule microarray binders of probe aXIP, primary screen, biochemical, NeuroSMM set, 635/667 nm fluorescence (AID 1119); conditions: higher = more signal, called active from +8 up or from −8 down;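 further: probe is the protein aXip251-270 applied at 1 µg/mL to compound-printed slides; binding of probe to printed compounds measured as 667 nm fluorescence plus signal to noise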
[2] = small-molecule binders of probe aNOTCH3, primary screen, biochemical, small-molecule microarray, 635/667 nm fluorescence (AID 1120); conditions: higher = more signal;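 further: probe is a biotin-tagged antibody raised against NOTCH3 rather than NOTCH3 protein; score merges spot fluorescence near 667 nm with spot signal to noise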
[3] = small-molecule binders of probe aNOTCH2, primary screen, biochemical, small-molecule microarray, 635/667 nm fluorescence (AID 1121); conditions: higher = more signal;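 further: score merges feature fluorescence read at 667 nm with its signal to noise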
[4] = target: Carbonic anhydrase 2 (Homo sapiens) (UniProt P00918); assay: CAII small-molecule binders, profiling panel, biochemical, small-molecule microarray, Alexa647-labelled CAII (AID 1122); conditions: CAII-A647 binding fluorescence, higher = more signal
[5] = COS7 lysate on small-molecule microarray, probe aHis, 635 nm (AID 1123); conditions: COS7 cell lysate, fluorescence, higher = more signal;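 further: z-score combines 667nm fluorescence intensity with signal-to-noise per printed compound spot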
[6] = compound binding in COS7 lysate, probe aLAP1, primary screen, cell lysate, small-molecule microarray (AID 1124); conditions: probe aLAP1, fluorescence, higher = more signal;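 further: lysate comes from COS7 cells expressing LAP1 and is applied at 0.3 µg/mL; score merges spot fluorescence near 667 nm with signal-to-noise over triplicate slides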
Sam68 (KHDRBS1) = assay: Sam68 small-molecule binders, primary screen, biochemical, small-molecule microarray, 635 nm fluorescence (AID 1125); conditions: small-molecule microarray binding, higher = more signal;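 further: score merges 667 nm channel intensity with signal to noise over triplicate slides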
[7] = test system: Chordin-like protein 2 (CHRDL2); assay: CHRDL2 small-molecule binders, primary screen, biochemical, small-molecule microarray, 635 nm fluorescence (AID 1126); conditions: small-molecule microarray binding, fluorescence 635 nm; higher = more signal;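 further: printed compound slides probed with Chrdl2 protein at 4 µg/mL for 1 h at 4 C; score merges 667 nm emission intensity with signal to noise over three replicate slides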
[8] = target: Concanavalin-A (Canavalia ensiformis) (UniProt P02866); assay: ConA small-molecule binders, primary screen, artefact control for SMM control protein annotation, biochemical, small-molecule microarray, Alexa647 label, 635 nm (AID 1127); conditions: ConA-A647 binding fluorescence, higher = more signal;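 further: z combines 667 nm emission intensity with signal-to-noise across three replicate slides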
[9] = anti-His antibody binders, primary screen, artefact control for SMM control protein annotation, biochemical, small-molecule microarray, 635 nm fluorescence (AID 1128); conditions: anti-His Alexa647 antibody binding, higher = more signal;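 further: score merges feature fluorescence with signal-to-noise for each printed compound spot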
[10] = test system: Human papillomavirus type 1a E7 protein (residues 1-88); assay: HPV1a E7 small-molecule binders, primary screen, biochemical, small-molecule microarray, residues 1-88, 635 nm (AID 1129); conditions: small-molecule microarray binding, fluorescence 635 nm; higher = more signal
[11] = target: Focal adhesion kinase 1 (Homo sapiens) (UniProt Q05397); assay: small-molecule microarray binders of FAK, primary screen, biochemical, 635/667 nm fluorescence, BSA, DTT (AID 1130); conditions: PTK2 binding, 635 nm fluorescence, higher = more signal;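 further: composite of spot emission at 667 nm and signal to noise over triplicate slides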
[12] = test system: Fibrinogen (Alexa647-labelled); assay: fibrinogen binders on compound microarrays, profiling panel, artefact control for SMM control-protein annotation, biochemical, small-molecule microarray, 635/667 nm fluorescence (AID 1131); conditions: fibrinogen-A647 binding fluorescence, higher = more signal;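 further: z-score merges 667 nm fluorescence with per-spot signal-to-noise over triplicate slides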
[13] = target: Follistatin (Homo sapiens) (UniProt P19883); assay: follistatin binders on small-molecule microarrays, primary screen, biochemical, small-molecule microarray, 635/667 nm fluorescence (AID 1132); conditions: FST binding, 635 nm fluorescence, higher = more signal
[14] = target: Fibroblast growth factor 2 (Homo sapiens) (UniProt P09038); assay: FGF2 binders on small-molecule microarrays, primary screen, biochemical, small-molecule microarray, 635/667 nm fluorescence (AID 1133); conditions: small-molecule microarray binding, FGF2, fluorescence 635/667; higher = more signal
[15] = mitochondrial membrane potential change in A549 cells, profiling panel, cell-based, JC-1 fluorescence, basal, 24 h, 100 nL (AID 1138); conditions: higher = more signal;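 further: A549 lung adenocarcinoma cells under basal conditions with no added stimulus; test concentration not given here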
Lefty1 = Lefty1 binders on small-molecule microarrays, primary screen, biochemical, small-molecule microarray, 635/667 nm fluorescence (AID 1139); conditions: small-molecule microarray binding, fluorescence 635/667; higher = more signal
[16] = test system: wheat germ agglutinin (Triticum aestivum), Alexa647-labelled; assay: wheat germ agglutinin binders on compound microarrays, profiling panel, artefact control for SMM control-protein annotation, biochemical, small-molecule microarray, 635/667 nm fluorescence (AID 1140); conditions: WGA-A647 binding, 635 nm fluorescence, higher = more signal;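 further: score merges 667 nm feature emission with signal to noise over triplicate slides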
[17] = target: Luciferin 4-monooxygenase (Photinus pyralis) (UniProt P08659); assay: firefly luciferase enzyme inhibitors, primary screen, biochemical, luminescence, purified enzyme, 2006 set (AID 1141); conditions: SteadyGlo luminescence, 30 min, higher = more signal, called active from +8 up or from −8 down;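 further: cell-free assay with purified firefly luciferase at 100 ng per well in PBS; test concentration not given here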
Chain of Luciferin 4-monooxygenase (Photinus pyralis) (P08659 whole entry, looked up): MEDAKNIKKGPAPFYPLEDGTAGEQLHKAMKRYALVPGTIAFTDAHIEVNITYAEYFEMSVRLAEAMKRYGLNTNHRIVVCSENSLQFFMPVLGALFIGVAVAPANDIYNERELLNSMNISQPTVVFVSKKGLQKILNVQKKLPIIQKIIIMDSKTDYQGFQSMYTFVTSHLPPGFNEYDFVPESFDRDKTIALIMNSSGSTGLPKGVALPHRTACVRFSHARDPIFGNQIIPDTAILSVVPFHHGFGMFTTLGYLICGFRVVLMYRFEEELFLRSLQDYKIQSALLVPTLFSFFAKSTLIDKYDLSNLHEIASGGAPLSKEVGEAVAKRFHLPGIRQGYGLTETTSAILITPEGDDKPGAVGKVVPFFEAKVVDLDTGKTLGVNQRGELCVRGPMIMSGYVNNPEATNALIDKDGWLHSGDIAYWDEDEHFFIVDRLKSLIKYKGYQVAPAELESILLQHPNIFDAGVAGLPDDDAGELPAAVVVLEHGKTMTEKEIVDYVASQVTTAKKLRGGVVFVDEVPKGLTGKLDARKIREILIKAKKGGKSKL

Chain of Albumin (Bos taurus) (P02769 whole entry, looked up): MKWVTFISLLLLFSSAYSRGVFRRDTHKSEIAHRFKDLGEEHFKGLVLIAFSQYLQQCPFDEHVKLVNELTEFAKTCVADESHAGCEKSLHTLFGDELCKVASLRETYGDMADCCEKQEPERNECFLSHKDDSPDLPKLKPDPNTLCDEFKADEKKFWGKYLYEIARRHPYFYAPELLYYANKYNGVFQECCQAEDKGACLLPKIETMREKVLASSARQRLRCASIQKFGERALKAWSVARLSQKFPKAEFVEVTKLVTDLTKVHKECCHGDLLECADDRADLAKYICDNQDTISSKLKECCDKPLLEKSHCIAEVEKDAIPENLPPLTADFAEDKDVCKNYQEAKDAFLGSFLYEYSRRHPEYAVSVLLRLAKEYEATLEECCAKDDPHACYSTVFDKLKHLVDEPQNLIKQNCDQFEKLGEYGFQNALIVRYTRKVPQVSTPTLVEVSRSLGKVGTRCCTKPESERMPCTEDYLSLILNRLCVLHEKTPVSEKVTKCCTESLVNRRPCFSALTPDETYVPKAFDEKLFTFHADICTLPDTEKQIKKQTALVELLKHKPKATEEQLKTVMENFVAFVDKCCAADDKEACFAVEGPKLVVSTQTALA
Chain of Focal adhesion kinase 1 (Homo sapiens) (Q05397 whole entry, looked up): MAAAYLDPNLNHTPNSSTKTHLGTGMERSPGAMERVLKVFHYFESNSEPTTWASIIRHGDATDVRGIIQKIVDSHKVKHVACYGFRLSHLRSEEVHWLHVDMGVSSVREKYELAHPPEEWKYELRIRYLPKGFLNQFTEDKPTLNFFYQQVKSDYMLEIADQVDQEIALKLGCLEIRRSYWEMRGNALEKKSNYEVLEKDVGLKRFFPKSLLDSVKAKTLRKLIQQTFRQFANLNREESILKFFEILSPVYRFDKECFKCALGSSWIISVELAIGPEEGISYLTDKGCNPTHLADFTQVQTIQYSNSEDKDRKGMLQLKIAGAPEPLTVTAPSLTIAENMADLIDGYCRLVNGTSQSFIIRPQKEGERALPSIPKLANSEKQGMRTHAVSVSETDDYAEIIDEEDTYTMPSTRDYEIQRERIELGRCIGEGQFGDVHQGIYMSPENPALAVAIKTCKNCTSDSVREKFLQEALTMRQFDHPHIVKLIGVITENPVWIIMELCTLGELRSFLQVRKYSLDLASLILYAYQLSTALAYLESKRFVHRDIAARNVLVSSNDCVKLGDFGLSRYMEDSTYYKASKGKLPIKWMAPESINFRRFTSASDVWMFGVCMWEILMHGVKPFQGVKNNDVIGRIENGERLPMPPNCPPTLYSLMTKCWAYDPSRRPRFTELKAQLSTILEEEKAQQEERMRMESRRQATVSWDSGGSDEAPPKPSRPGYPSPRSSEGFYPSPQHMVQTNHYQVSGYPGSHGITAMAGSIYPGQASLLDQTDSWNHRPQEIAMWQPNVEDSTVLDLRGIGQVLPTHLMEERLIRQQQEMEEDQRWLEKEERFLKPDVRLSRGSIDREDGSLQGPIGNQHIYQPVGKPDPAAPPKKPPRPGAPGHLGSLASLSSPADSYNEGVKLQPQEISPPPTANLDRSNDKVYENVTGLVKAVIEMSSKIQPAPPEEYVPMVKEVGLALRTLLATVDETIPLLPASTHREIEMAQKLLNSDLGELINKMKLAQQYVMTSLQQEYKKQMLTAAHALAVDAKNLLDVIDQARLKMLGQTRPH
Chain of Concanavalin-A (Canavalia ensiformis) (P02866 whole entry, looked up): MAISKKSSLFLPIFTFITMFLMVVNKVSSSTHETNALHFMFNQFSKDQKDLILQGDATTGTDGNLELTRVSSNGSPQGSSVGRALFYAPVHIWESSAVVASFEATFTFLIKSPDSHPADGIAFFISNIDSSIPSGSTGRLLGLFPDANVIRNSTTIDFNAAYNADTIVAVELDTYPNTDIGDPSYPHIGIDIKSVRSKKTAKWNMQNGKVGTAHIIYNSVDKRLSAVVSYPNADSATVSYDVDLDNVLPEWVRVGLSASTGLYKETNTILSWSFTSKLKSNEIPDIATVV
Chain of Fibroblast growth factor 2 (Homo sapiens) (P09038 whole entry, looked up): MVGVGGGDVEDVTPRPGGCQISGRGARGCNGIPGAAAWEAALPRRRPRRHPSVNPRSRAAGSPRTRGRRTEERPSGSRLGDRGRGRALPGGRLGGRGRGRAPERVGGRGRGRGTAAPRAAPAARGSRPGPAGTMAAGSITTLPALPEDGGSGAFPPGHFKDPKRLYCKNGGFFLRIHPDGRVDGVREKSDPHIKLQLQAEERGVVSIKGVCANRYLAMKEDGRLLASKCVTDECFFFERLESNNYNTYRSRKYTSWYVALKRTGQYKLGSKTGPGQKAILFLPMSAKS
Chain of Follistatin (Homo sapiens) (P19883 whole entry, looked up): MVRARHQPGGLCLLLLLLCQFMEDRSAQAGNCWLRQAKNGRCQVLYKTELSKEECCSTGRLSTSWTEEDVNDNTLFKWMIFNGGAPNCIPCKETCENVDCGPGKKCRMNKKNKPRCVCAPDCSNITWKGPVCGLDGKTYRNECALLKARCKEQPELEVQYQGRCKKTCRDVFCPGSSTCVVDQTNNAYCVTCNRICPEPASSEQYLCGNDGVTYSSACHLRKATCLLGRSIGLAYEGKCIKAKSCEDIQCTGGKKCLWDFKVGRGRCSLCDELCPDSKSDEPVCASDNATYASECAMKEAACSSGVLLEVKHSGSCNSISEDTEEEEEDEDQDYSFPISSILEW

Compound	composite z-score (Albumin (Bos taurus))	composite Z-score [1]	composite z-score [2]	composite z-score [3]	composite z-score [4]	composite z-score [5]	composite z-score [6]	composite z-score (Sam68 (KHDRBS1))	composite z-score [7]	composite z-score [8]	composite z-score [9]	composite z-score [10]	composite z-score [11]	composite z-score [12]	composite z-score [13]	composite z-score [14]	z-score [15]	composite z-score (Lefty1)	composite z-score [16]	z-score [17]
COc1cccc([C@H]2Oc3ccc(OC)cc3C(=NO[C@@H]3O[C@H](COC(C)=O)[C@@H](OC(C)=O)[C@H](OC(C)=O)[C@H]3OC(C)=O)[C@@H]2O)c1	0.0351	1.25 (inactive)	-0.0598	-0.141	-0.403	0.1	0.474	0.153	-0.0174	-0.143	0.238	0.23	0.478	-0.339	-0.0006	0.192	-0.172	0.228	-0.639	0.713 (inactive)
CC(C)=CCCC(C)=CCON=C1C[C@@H](O)[C@@H](O)[C@@H]2[C@@H]3C(=O)N(c4cccc(Oc5ccccc5)c4)C(=O)[C@@H]3CC[C@@H]12	0.633	-0.174 (inactive)	-0.0026	-0.0686	0.112	0.956	-0.0676	0.877	0.418	0.0876	0.0079	0.929	1.58	0.589	0.612	0.207	-0.82	0.514	0.0969	0.775 (inactive)
C[C@@H]1CC[C@H]2C(=O)O[C@@H](Cc3ccccc3)CN2[C@H]1c1ccc(Br)cc1	0.126	-0.358 (inactive)	-0.0997	-0.106	0.512	0.871	0.912	1.06	0.227	0.266	2.07	0.688	0.217	0.376	0.397	0.297	0.362	0.495	0.526	0.178 (inactive)
C#CCCCON=C1C[C@@H](O)[C@@H](O)[C@@H]2[C@@H]3C(=O)N(CC)C(=O)[C@@H]3CC[C@@H]12	-0.171	-0.0844 (inactive)	0.0779	-0.108	0.231	0.248	-0.0523	0.771	0.687	0.433	0.399	0.63	-0.229	0.0609	0.759	0.672	-0.39	0.289	-0.0002	0.194 (inactive)
CC(C)=CCCC(C)=CCON=C1C[C@@H](O)[C@@H](O)[C@@H]2[C@@H]3C(=O)N(C[C@@H]4CCCO4)C(=O)[C@@H]3CC[C@H]12	0.816	0.365 (inactive)	0.121	-0.0651	0.22	0.401	-0.592	1.3	1.3	1.13	1.39	1.13	0.349	0.499	1.13	0.945	-0.773	1.24	0.572	0.217 (inactive)
O=C1[C@H]2[C@H]3[C@H](O)[C@H](O)CC(=NOCc4ccccc4)[C@@H]3CC[C@H]2C(=O)N1c1ccc(F)cc1F	0.137	-0.155 (inactive)	0.0303	-0.157	0.243	0.0305	-0.294	-0.806	0.0594	0.175	-0.0523	-0.406	0.757	0.416	0.072	0.359	-0.332	-0.0459	-0.141	0.0336 (inactive)
CO[C@H]1COC(=O)CCC[C@@H](C)[C@H](OC)COC(=O)[C@@H]2CCCN2C(=O)CC=C[C@@H]1C	-0.695	0.215 (inactive)	-0.0074	-0.132	-0.465	-0.776	0.324	-0.113	1.46	-0.232	-0.278	-0.779	-0.682	-0.759	1.33	1.18	-0.738	1.44	-0.207	1.19 (inactive)
CO[C@H]1COC(=O)CC=C[C@H](C)[C@@H](OC)COC(=O)[C@@H](C)NC(=O)CC=C[C@@H]1C	-0.614	0.611 (inactive)	-0.173	-0.169	-0.581	-0.629	0.304	-0.0974	1.47	-0.897	0.437	-1.32	-0.535	-1.31	1.45	1.1	-1.05	1.47	0.0216	0.674 (inactive)

Source: PubChem BioAssay
